Data taken from PubChem BioAssay.
Activity calls are given as the source filed them.

The compounds below were run on XIP peptide (Xip251-270) binding (assay: small-molecule binders of XIP peptide, primary screen, biochemical, small-molecule microarray, fluorescence 635/667 nm, 0.1 µg/mL protein (AID 1182)). Settings: fluorescent protein binding, 635 nm, higher = more signal, called active from +8 up or from −8 down.

Composite z-score, inactive:
COc1cc2c(cc1O)C(c1ccc(CN3CCCC3)cc1)N(Cc1cccc(OC(F)(F)F)c1)CC2 (stereo unspecified) -0.153
Cc1c(NC(=O)/C(C#N)=C/c2ccc(Cl)cc2)c(=O)n(-c2ccccc2)n1C 0.773
COCCOC(=O)N1C(=O)[C@@]2(c3cc(C#CC4(O)CCCCCC4)ccc31)[C@H](c1ccccc1OCCO)N1[C@H](c3ccccc3)[C@H](c3ccccc3)OC(=O)[C@H]1[C@@H]2C(=O)N1CCCCCCC1 1.86
CN1C(=O)[C@]2(CCS(=O)(=O)c3ccccc3)N=C(c3ccc(OCCCO)cc3)O[C@@H]2c2ccccc21 2.2
CCOC(=O)C1=CC[C@@H](c2ccccc2)N(S(=O)(=O)C[Si](C)(C)C)[C@H]1c1ccccc1 0.127
CCCCN1CC=CC23O[C@@H]4C=CCOC(=O)[C@@H]4[C@H]2C(=O)N(C(CO)C(C)C)[C@@H]3C1=O (stereo partly specified) -0.332
[N-]=[N+]=NCc1ccccc1C[C@]1(C(=O)N2CCOCC2)N=C(c2ccc(OCCCO)cc2)O[C@H]1c1ccccc1CN=[N+]=[N-] 0.158
COCCOC(=O)N1C(=O)[C@@]2(c3cc(C#CC4(O)CCCCCC4)ccc31)[C@H](c1ccc(OCCO)cc1)N1[C@H](c3ccccc3)[C@H](c3ccccc3)OC(=O)[C@H]1[C@@H]2C(=O)N1CCCCCCC1 0.662
COCCOC(=O)N1C(=O)[C@@]2(c3cc(C#Cc4ccc(OC)cc4)ccc31)[C@H](c1ccc(OCCO)cc1)N1[C@H](c3ccccc3)[C@H](c3ccccc3)OC(=O)[C@H]1[C@@H]2C(=O)N1CCCCCCC1 0.92
Cc1ccc(S(=O)(=O)N2[C@@H](c3ccccc3)C(C(=O)O)=CC[C@H]2c2ccc(C#N)cc2)cc1 0.556
COC(=O)Cn1c(C(=O)N(C)C)cc2c1C[C@H]1CN(C(=O)c3ccccc3)[C@@](Cc3ccc(OC)cc3)(C(=O)OC)[C@@H]21 1.28
CCOC(=O)C1=C[C@@H](C(C)(C)C)N(S(=O)(=O)c2ccc(C)cc2)[C@H]1c1ccccc1Cl 0.646
Cc1c(-c2ccc(-c3ccc(Cl)c(Cl)c3)o2)nc(-c2ccccc2)c2c1CO[Si]2(C(C)C)C(C)C 0.401
N[C@@H](Cc1ccccc1)Cn1cc(C2(O)CCCCC2)nn1 -0.0563
COC(=O)c1c(CC[C@@H](CO)NC(=O)N[C@@H](Cc2ccccc2)Cn2cc(-c3cncn3C)nn2)oc(C(C)=O)c1C(=O)OC 0.606
C=C(COC)C(=O)CC[C@@H](OC(C)=O)c1ccc(OCCO)cc1 1.61
CCOC(=O)C[C@H]1[C@H](OC(=O)Cc2ccc3c(c2)OCO3)[C@@H](NC(=O)c2ccccc2)c2cc(OCCCO)ccc2N1C(=O)Cc1ccc(OC)cc1 0.659
COC(=O)[C@@]1(Cc2ccc(OC)cc2)[C@H]2c3cc(C(=O)N(C)C)n(Cc4ccsc4Br)c3C[C@H]2CN1C(=O)c1ccccc1 0.197
CN(C)C(=O)[C@]1(Cc2ccccc2)N=C(c2ccc(OCCCO)cc2)O[C@@H]1c1ccccc1 0.895
O=c1cccc(-c2ccccc2C(F)(F)F)o1 -0.808
COCCOC(=O)N1C(=O)[C@@]2(c3cc(C#CCCO)ccc31)[C@H](c1ccc(O)cc1)N1[C@H](c3ccccc3)[C@H](c3ccccc3)OC(=O)[C@H]1[C@@H]2C(=O)N1CCc2cc(OC)c(OC)cc2C1 0.0404
COCCCNC(=O)[C@@H]1c2ccccc2C(=O)N(Cc2cc(C(F)(F)F)cc(C(F)(F)F)c2)[C@H]1c1ccc(CO)cc1 -0.313
CN(C)C(=O)[C@]1(Cc2ccccc2CN=[N+]=[N-])N=C(c2ccc(OCCCO)cc2)O[C@@H]1c1ccccc1N=[N+]=[N-] 0.854
C=CC[C@@]12N=C(c3ccc(OCCCO)cc3)O[C@@H]1c1ccccc1N(Cc1ccccc1)C2=O 0.799
COCCOC(=O)N1C(=O)[C@@]2(c3cc(C#CC4(O)CCCCCC4)ccc31)[C@H](c1ccc(OCCO)cc1)N1[C@H](c3ccccc3)[C@H](c3ccccc3)OC(=O)[C@H]1[C@@H]2C(N)=O 0.539
O=C1O[C@H](c2ccccc2)[C@H](c2ccccc2)N2[C@H]1[C@@H](C(=O)N1CCN(c3ncccn3)CC1)[C@]1(C(=O)Nc3ccccc31)[C@H]2c1ccc(O)cc1 0.0016
